Hits are enriched below; roughly 4.6% of the tested compounds scored in any of these assays.
tim10-1 inh – tim10-1 yeast growth inhibition; actives 2.2% (n = 330,000); inhibition, % at 20 µM; S. cerevisiae tim10-1 ts strain growth, BacTiter-Glo, 24 h;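 active means inhibition of at least 40%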;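 further: mutant grown at 25 °C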
TIM10 inh – TIM10 yeast growth inhibition; S. cerevisiae TIM10 strain growth, BacTiter-Glo luminescence, 24 h; inhibition, % at 10 µM; actives 1.4% (n = 330,000);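 active means inhibition of 40% or more at the single tested concentration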;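 further: wild-type TIM10 isogenic control strain grown at permissive 25 °C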
NALP3 yeast inh – NALP3 inhibition in yeast. Yeast reconstituted NLRP3/ASC/caspase-1, beta-gal luminescence, 24 h. AID 2825. inhibition, % at 10 µM. actives 0.39% (n = 330,000);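 active means inhibition of 50% or more; inactive means inhibition below 50%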
tim23-1 inh – growth inhibitors of tim23-1 mutant yeast; S. cerevisiae tim23-1 growth, BacTiter-Glo luminescence, 24 h; inhibition, % at 20 µM; actives 1.3% (n = 330,000); AID 463212;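 active means growth inhibition of the mutant yeast at or above 50%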;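 further: temperature-sensitive mutant grown at 25 °C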
SKKanGAS inh – SKKanGAS growth inhibition. S. pyogenes SKKanGAS, kanamycin growth, BacTiter-Glo, 6 h. inhibition, % at 7.5 µM. actives 1.3% (n = 300,000);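 active means mean replicate score, as percent of positive control median, at least 50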;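 further: strain carries kanamycin resistance gene driven by streptokinase promoter and grows in 40 µg/ml kanamycin; loss of luminescence reflects streptokinase promoter inhibition or plain growth inhibition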
tim23-1 conf – confirmation of tim23-1 mutant yeast growth inhibitors | AID 463218 | inhibition, % at 20 µM | S. cerevisiae tim23-1 growth, BacTiter-Glo luminescence, 24 h | actives 83% (n = 4,400) | shares compounds with tim23-1 inh;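 active means inhibition above about 39% in either of two replicate wells at 20 µM, limit read from the data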;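 further: temperature-sensitive tim23-1 mutant grown at 25 °C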
Numbers stand for hits; - = inactive; ? = inconclusive; . = no result shown.

SMILES | tim10-1 inh | TIM10 inh | NALP3 yeast inh | tim23-1 inh | SKKanGAS inh | tim23-1 conf
CCOc1ccc(/C=C/C(=O)c2c(O)c3ccccc3oc2=O)cc1 | - | - | - | 76 | - | -
CCOC(=O)C1=CN(Cc2cccc(F)c2)S(=O)(=O)N(C)C1c1cccc(OC)c1 (centres undefined) | - | - | . | 52.2 | . | -
Cc1c(NC(=O)c2ccc(NS(=O)(=O)c3ccc(F)c(F)c3)cc2)c(=O)n(-c2ccccc2)n1C | - | - | - | - | . | .
NCC(O)CN1CCN(Cc2ccccc2)CC1 (centres undefined) | - | - | - | - | - | .
O=C(Nc1cccc(S(=O)(=O)N2CCCCC2)c1)c1ccc(N2CCCC2=O)cc1 | - | - | - | - | . | .
CN(Cc1ccccc1)C(=S)NC(=O)c1cccs1 | - | - | - | 50.9 | - | -
O=C(CCCN1C(=O)/C(=C/c2ccccc2OC(F)F)SC1=S)Nc1cccnc1 | - | - | - | 51 | . | 52
COc1ccc(C2CC(O)(c3ccccc3)Oc3c(C)ccc(C)c32)cc1 (centres undefined) | - | - | - | 53 | 89 | 55
COc1ccc(C(=O)Nc2nc3ccccc3[nH]2)cc1OC | - | - | - | - | - | .
CN(C(=O)COC(=O)c1ccccc1OCc1ccc(Cl)cc1)c1c(N)n(Cc2ccccc2)c(=O)[nH]c1=O | - | - | - | - | - | .
CC1(C)CC(=O)C(N=Nc2ccc(-c3ccccc3)cc2)=C(O)C1 | - | - | - | - | - | .
CCn1c(/C=C2\C(=O)N(C(C)C)c3ccccc32)nc2ccccc2c1=O | - | - | - | 56 | - | 42
Cc1ccc(-n2c(CNc3cccc(Cl)c3)n[nH]c2=S)cc1 | - | - | - | - | - | .
COc1cc(OC)cc(-c2sc3ccc(OC)cc3c2-c2ccc(OCCN3CCCCC3)cc2)c1 | - | - | . | 52 | . | -
O=c1oc(C2(O)CCCCC2)cc2ccc(/C=C/c3ccc(F)cc3)cc12 | - | - | - | - | . | .
CCCn1c(=O)c(C(=O)OCC)c(O)c2cc(Br)ccc21 | - | - | - | - | - | .
Cc1ccc(-c2csc(N3CCN(CCCn4c(C(F)(F)F)nc5ccccc54)CC3)n2)cc1 | - | - | - | - | - | .
Cc1nc(-c2ccc(NC(=O)c3ccccc3)cc2)cs1 | - | - | - | 54 | - | 53
CCOC(=O)c1sc(NC(=O)c2cccs2)cc1C | - | - | - | 55.4 | - | 77.8
CCN(CC)c1nc(N)nc(N(c2ccccc2)c2ccccc2)n1 | - | - | - | 57 | - | 50
O=C(COc1ccccc1)N/N=C/c1ccc([N+](=O)[O-])o1 | - | - | - | 53.7 | - | 75.2
O=C(N/N=C\c1ccc(Cl)s1)c1ccc(Cn2cccn2)o1 | - | - | - | - | - | .
CCc1ccc2c(c1)C1(C(=O)N2)N2CCCC2C(C(=O)c2ccc3ccccc3c2)C12C(=O)Nc1ccccc12 (centres undefined) | - | - | - | - | - | .
O=C(OCC(=O)c1ccc[nH]1)c1cncc(Br)c1 | - | - | - | - | . | .
CC1Cc2ccccc2N1C(=O)CN(C)CC(=O)Nc1cccc(F)c1 (centres undefined) | - | - | - | - | . | .
SMILES | tim10-1 inh | TIM10 inh | NALP3 yeast inh | tim23-1 inh | SKKanGAS inh | tim23-1 conf
Cc1nn(CC(=O)NCCN2CCOCC2)c(=O)c2cc3sccc3n12 | - | - | - | - | - | .
O=Cc1cccc(OCc2cccc3ccccc23)c1 | - | - | - | 57 | - | -
CCOc1ccc(/C=N/N(C)c2ccccc2)cc1OC | - | - | - | - | - | .
O=C(NCc1ccccc1CN1CCCC1)c1cccc(S(=O)(=O)N2CCOCC2)c1 | - | - | - | - | . | .
CCOC(=O)COn1c(=O)c(-c2ccc(F)cc2)[n+]([O-])c2ccccc21 | - | - | - | - | - | .
COc1ccc(NC(=S)NC2CC3CCC2C3)c(OC)c1 (centres undefined) | - | - | - | 63 | - | -
CCCCn1cnc2c(c(-c3ccccc3)c(-c3ccccc3)n2Cc2ccco2)c1=N | - | - | - | - | - | .
CCc1nnc(NC(=O)CSc2nc3c(cc2C#N)CCC3)s1 | - | - | - | 94 | - | -
O=C(COC(=O)c1cnc(Cl)c(Cl)c1)NC1CC1 | - | - | - | - | . | .
COc1ccc(NC(=O)C2CCCCC2)cc1S(=O)(=O)N1CCOCC1 | - | - | - | - | . | .
COc1ccc(Cn2c(C(C)C)nc3sc4ccccc4c(=O)c3c2=O)cc1 | - | - | - | 62.2 | - | 54.8
Cn1nnnc1Sc1ncnc2scc(-c3ccc(C(F)(F)F)cc3)c12 | - | - | - | 56.0 | . | -
CCOC(=O)c1cnc(-n2nc(C)cc2C)nc1NC1CCCCC1 | - | - | - | 54 | 83 | 43
COc1cc(-c2c(NC(=O)c3ccco3)oc3c(C)cccc3c2=O)cc(OC)c1OC | - | - | - | - | - | .
CCC(C)(C)C1CCc2[nH]nc(C(=O)NCC3CC3)c2C1 (centres undefined) | - | - | - | 56 | . | 64
O=C(Nc1ccc(Nc2ccccc2)cc1)C(Cl)Cl | - | - | - | - | - | .
Nc1ccc2c(c1)OC1(CCCCC1)O2 | . | . | . | . | - | .
Cc1c(C2(O)CCCCC2)[nH]c2cnccc12 | - | - | - | - | . | .
COc1cccc(C(=O)Nc2cccc(-c3ccccc3)c2)c1 | - | - | - | 55 | - | 49
O=C1CCN(Cc2ccccc2)C=C1c1ccc2ccccc2c1 | - | - | - | 50 | . | 47
CCN(CC)S(=O)(=O)c1cccc(C(=O)Nc2cc(C)cc(C)c2)c1 | - | - | - | - | - | .
CCOc1ccc(-c2nc(N)ncc2-c2ccc(Cl)cc2)c(O)c1 | - | - | - | 54.2 | - | -
CCOC(=O)c1ccc(/C=C2/C=C(c3ccccc3)N(c3ccc(Cl)c(C(=O)O)c3)C2=O)cc1 | - | - | - | - | - | .
Oc1c(C(c2ccccc2Cl)N2CCCC2)ccc2cccnc12 (centres undefined) | - | - | - | 65 | 76 | 59
O=C(Nc1ccc(Br)cc1Br)C1CC(=O)N(Cc2ccccc2)C1 (centres undefined) | - | - | - | - | - | .
SMILES | tim10-1 inh | TIM10 inh | NALP3 yeast inh | tim23-1 inh | SKKanGAS inh | tim23-1 conf
Cc1ccc(C(=O)COC(=O)c2cccs2)cc1 | - | - | - | - | - | .
Oc1ccc2ccccc2c1/C=N/Nc1nnc(-c2ncc[nH]2)c2ccccc12 | - | - | - | 69 | 97 | 65
Nn1cnnc1N/N=C/c1cc(Br)cc(Br)c1O | - | - | - | 57 | ? | 60
COc1ccccc1-c1cc(C(F)(F)F)nc(S(=O)(=O)CCCC(=O)O)n1 | - | - | - | - | - | .
Cc1nnc(-c2ccc(Cl)cc2)nc1NCCN(C)C | - | - | - | - | - | .
Nc1ccc(/C=C/C(=O)c2cccs2)cc1 | - | - | - | 56 | - | 80
Cc1ccc(C(=O)NC2=NCCS2)cc1Cl | - | - | - | 55 | - | 47
CCN(C[C@H]1N[C@@](C)(C(=O)OC)[C@H]2C(=O)N(C)C(=O)[C@@H]12)C(=O)Nc1ccc(Cl)cc1 | - | - | - | - | . | .
COc1ccccc1NC(=O)Nc1nc(CC(=O)N2CCN(c3ccccc3)CC2)cs1 | - | - | - | - | - | .

Compound activity as filed in PubChem BioAssay.
